Columns and labels:
[1] = target: T1, Aspartate--tRNA(Asp/Asn) ligase (Mycobacterium tuberculosis (strain ATCC 25618 / H37Rv)) (UniProt P9WFW3); assay: Assay for Asp RNA synthetase-1 from Mycobacterium tuberculosis; type: functional; parameters: scale not given: direction of the effect not stated beside the values; details: 30 µM; also: in the data most compounds retested in dose-response had high values
T1 sequence (whole entry): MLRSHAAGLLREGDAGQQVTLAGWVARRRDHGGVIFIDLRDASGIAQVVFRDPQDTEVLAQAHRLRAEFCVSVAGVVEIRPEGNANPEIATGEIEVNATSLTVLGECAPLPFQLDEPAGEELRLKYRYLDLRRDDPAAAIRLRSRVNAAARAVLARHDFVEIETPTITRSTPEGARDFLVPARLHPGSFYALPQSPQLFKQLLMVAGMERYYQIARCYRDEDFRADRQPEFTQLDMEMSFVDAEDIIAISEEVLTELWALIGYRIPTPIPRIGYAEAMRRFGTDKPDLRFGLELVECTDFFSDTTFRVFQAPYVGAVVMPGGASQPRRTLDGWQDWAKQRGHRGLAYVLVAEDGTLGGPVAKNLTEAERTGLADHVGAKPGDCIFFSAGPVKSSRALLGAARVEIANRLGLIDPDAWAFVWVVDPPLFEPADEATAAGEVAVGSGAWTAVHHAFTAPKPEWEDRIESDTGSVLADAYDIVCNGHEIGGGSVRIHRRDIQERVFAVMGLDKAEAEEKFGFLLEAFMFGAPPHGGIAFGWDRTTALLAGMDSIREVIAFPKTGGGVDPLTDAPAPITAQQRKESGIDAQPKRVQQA

[2] = target: Shiga toxin 2 (Escherichia coli O157:H7) (UniProt P09385+P09386); assay: E. coli 0.157:H7 Shiga Toxin SOP - stx2 screening assay; type: functional; parameters: scale not given: direction of the effect not stated beside the values; details: 30 µM

Question: Which results are given for `O=C(c1ccc[nH]1)N1CCCC2(CCN(c3ccsc3)C2=O)C1` (configuration not stated)?
Answer: Percent Effect [1]: 3.37%; Percent Effect [2]: 3.06%

Question: `CC(C)NC(=O)c1ccc2c(c1)nc1n2CCN(c2ccccc2)C1` was tested. Which Percent Effect [1] did it give?
Answer: 0.0581%

Question: And the Percent Effect [2]?
Answer: -15.6%

Question: `CC(C)(C)c1n[nH]c(C2CN(C(=O)c3csnn3)CCO2)n1` (configuration not stated) was tested. Which Percent Effect [1] did it give?
Answer: -2.01%

Question: What about the Percent Effect [2] of the same compound?
Answer: 5.88%

Question: How did the Percent Effect [1] turn out when `COc1cccc(-c2nc(C)c(C(=O)N[C@@H](C)C(=O)O)s2)c1` was run?
Answer: -1.66%

Question: What about the Percent Effect [2] of the same compound?
Answer: -52%

Question: How did the Percent Effect [1] turn out when `CCc1nc(CN2CCCC(NCc3cc(C)no3)C2)no1` (configuration not stated) was run?
Answer: 3.46%

Question: What about the Percent Effect [2] of the same compound?
Answer: 9.82%

Question: With `CN(C)C(=O)[C@H]1C[C@@H]2CCN(C3CCOCC3)C[C@H]2O1` as the compound, how does the Percent Effect [1] read?
Answer: -3.87%

Question: What about the Percent Effect [2] of the same compound?
Answer: -13.4%

Question: What does the source list for `CN(C)CCCNC(=O)CNC(=O)N1CCc2c([nH]c3ccccc23)C1`?
Answer: Percent Effect [1]: 4.82%; Percent Effect [2]: -42.4%

Question: `O=C(Nc1nc2c(s1)CN(S(=O)(=O)C1CC1)CC2)c1c(F)cccc1F` was tested. Which Percent Effect [1] did it give?
Answer: -0.834%

Question: And the Percent Effect [2]?
Answer: 2.22%

Question: With `CCn1ccnc1CN(C)CC1CCCN1c1cccnn1` (configuration not stated) as the compound, how does the Percent Effect [1] read?
Answer: 7.69%

Question: What about the Percent Effect [2] of the same compound?
Answer: -26.1%

Question: Which Percent Effect [1] does the source give for `CCc1nc(CN2CCCN(c3nccs3)CC2)no1` here?
Answer: 2%

Question: What about the Percent Effect [2] of the same compound?
Answer: -3.78%

Question: With `NCCn1nc(C2CCN(C(=O)CC3CCCCC3)C2)c2nccnc21` (configuration not stated) as the compound, how does the Percent Effect [1] read?
Answer: 1.37%

Question: And the Percent Effect [2]?
Answer: -31.7%

Question: `CNc1cncc(C2CCCN(S(C)(=O)=O)C2)n1` (configuration not stated) was tested. Which Percent Effect [1] did it give?
Answer: 5.76%

Question: What about the Percent Effect [2] of the same compound?
Answer: 2.62%

Question: Which Percent Effect [1] does the source give for `CC(C)n1[nH]c(=O)c2c1NC(=O)CC2c1ccc2ncccc2c1` (configuration not stated) here?
Answer: -3.5%

Question: And the Percent Effect [2]?
Answer: -15.3%

Question: What does the source list for `N#Cc1ccccc1CN1C[C@@H]2CC[C@H](C1)N(Cc1cscn1)C2=O`?
Answer: Percent Effect [1]: -3.02%; Percent Effect [2]: 3.66%

Question: What does the source list for `CCc1nc2n(n1)CC(NCC(=O)Nc1ccc(Cl)cn1)CC2` (configuration not stated)?
Answer: Percent Effect [1]: 0.314%; Percent Effect [2]: 2.33%

Question: Which results are given for `CN1CCN(Cc2cn3c(n2)CN(Cc2cccnc2)CC3)CC1`?
Answer: Percent Effect [1]: 1.94%; Percent Effect [2]: -10.7%

From ChEMBL document CHEMBL3988442, “University of Dundee, Small-Polar-MMV Screening Library” (2021)
